According to PubChem BioAssay AID540308 (The Scripps Research Institute Molecular Screening Center, 2011):
About 3,500 (0.97%) of roughly 360,000 compounds were called active.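 The calls were made as follows: active = activation above a per-plate cutoff, the mean activation of sample wells on that plate plus 3 SD (cut at about 8% in these data); inactive = the rest.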 The sample as a whole holds a higher share of actives than the screen did.

What follows are compounds tested against Melanocortin receptor 4 (Homo sapiens) (UniProt P32245) (assay: activators of MC4R beta-arrestin recruitment – cell-based, luminescence, agonist arm of biased-ligand search, primary screen (AID 540308)). Conditions: U2OS MC4R beta-arrestin complementation, at 8.9 µM, active compounds read high, percent of melanotan II response, DMSO zero.
Melanocortin receptor 4 (Homo sapiens), sequence (P32245 whole entry, looked up): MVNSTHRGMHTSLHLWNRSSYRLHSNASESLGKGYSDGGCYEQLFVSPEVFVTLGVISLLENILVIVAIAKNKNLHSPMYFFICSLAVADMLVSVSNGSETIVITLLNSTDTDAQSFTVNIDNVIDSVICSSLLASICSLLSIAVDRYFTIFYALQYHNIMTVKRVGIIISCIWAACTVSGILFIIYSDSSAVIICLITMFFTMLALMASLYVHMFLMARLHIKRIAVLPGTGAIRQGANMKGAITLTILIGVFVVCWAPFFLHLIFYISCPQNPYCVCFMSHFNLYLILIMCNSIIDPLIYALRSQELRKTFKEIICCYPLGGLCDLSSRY

SMILES	activation
COC(=O)c1ccc(NCc2cc(O)ccc2O)cc1	-1.55% (inactive)
CSCCC(Nc1ccc(S(=O)(=O)N2CCOCC2)cc1[N+](=O)[O-])C(=O)OCC(=O)N(C(C)C)C(C)C (stereo not given)	-3.39% (inactive)
O=C(COC(=O)CCCN1C(=O)c2cccc3cccc(c23)C1=O)NC1CCS(=O)(=O)C1 (stereo not given)	0.21% (inactive)
CCCc1ccc(C(O)c2ncc(-c3cccc(OC)c3)[nH]2)cc1 (stereo not given)	-1.27% (inactive)
Cc1ccccc1N/N=C/c1ccc(N2CCOCC2)cc1	-1.27% (inactive)
COCCNC(=O)C1CCCN(Cc2ccccc2Cl)CC1 (stereo not given)	-0.57% (inactive)
Cc1cc(OCc2cc(C(=O)NCc3cc(C(C)C)no3)no2)cc(C)c1Cl	10% (active)
Cc1cccc(NC(=O)Nc2cccc(Oc3c(F)c(F)c(F)c(F)c3F)c2)c1	15.8% (active)
O=C(c1cn(-c2ccccc2)nc1-c1cccnc1)N1CCN(S(=O)(=O)c2ccccc2F)CC1	-2.08% (inactive)
CCc1cc2c(N3CCN(c4nnc(CC)s4)CC3)ncnc2s1	1% (inactive)
Cn1c(NCc2cccnc2)nc2cc(-c3ccc(F)cc3)sc2c1=O	1.42% (inactive)
CC(C)NC(=O)CCCn1c(=S)[nH]c2cc3c(cc2c1=O)OCO3	-1.77% (inactive)
CSc1ccc(CNC(=O)C2(C)CCCN2C)cc1 (stereo not given)	1.3% (inactive)
COc1ccc(Cl)cc1-c1cc(C(=O)Nc2cc(OC)c(OC)c(OC)c2)[nH]n1	3.58% (inactive)
COc1ccccc1-c1cc(NC(C)=O)c2ncc(-c3ccc(F)cc3)n2c1	10.3% (active)
COC(=O)c1ccc(OCC(=O)NC(C)(C)C)cc1	-0.44% (inactive)
CC1(C(=O)NS(=O)(=O)c2ccc(Cl)cc2)CCN1C(=O)CC1CCCC1 (stereo not given)	1.72% (inactive)
CCCCCC(O)c1cccc(OCc2ccc3ccccc3n2)c1 (stereo not given)	8.01% (inactive)
CCCCNc1nc2c(c(=O)n(C)c(=O)n2C)n1Cc1cccc(OC)c1	-2.77% (inactive)
OC[C@@H]1CN(Cc2ccc(F)cc2)C[C@H](n2cnc3c(NC4CCCC4)ncnc32)O1	-2.29% (inactive)
O=C(Nc1ccc(Cl)cn1)c1ccc2c(c1)OCCO2	0.85% (inactive)
N#CC(=C1CCCC1)c1nc(-c2ccc(Cl)cc2)cs1	-1.29% (inactive)
Cc1nc(-c2nnc(SCC(=O)Nc3cc(C(F)(F)F)cc(C(F)(F)F)c3)n2C)cs1	10.2% (active)

SMILES	activation
Cc1cc(NS(=O)(=O)c2ccc(NC(=O)c3cccc(OC(F)F)c3)cc2)nc(C)n1	0.09% (inactive)
CC(=O)c1ccc(-c2cnc3c(NC=O)cc(-c4cccc(NS(C)(=O)=O)c4)cn23)cc1	-0.24% (inactive)
Cc1ccc(C)c(N2CCN(S(=O)(=O)c3ccc4c(c3)oc(=O)n4C)CC2)c1	-1.63% (inactive)
C=CCn1c(CNC(=O)c2ccco2)nnc1SCC(=O)c1ccc(OC)cc1	-1.26% (inactive)
CC(OC(=O)c1cccc(S(=O)(=O)N2CCOCC2)c1)C(=O)NCC1CCCCC1 (stereo not given)	0.27% (inactive)
O=C(/C=C/c1ccccc1)Nc1nnc(SCC(=O)c2ccc3ccccc3c2)s1	-0.51% (inactive)
COc1ccc(-c2cc(NC=O)c3ncc(-c4cccc(C(=O)N(C)C)c4)n3c2)c(OC)c1	5.89% (inactive)
COc1ccc(S(=O)(=O)N2CCOC2CNC(=O)C(=O)NCc2ccncc2)cc1C (stereo not given)	0.29% (inactive)
CCCC(=O)N1CCC1(C)C(=O)NCc1ccc(SC)cc1 (stereo not given)	-2.08% (inactive)
O=C(Nc1nnc(Cc2ccccc2)s1)c1cnccn1	-0.34% (inactive)
CCc1nc2c(OCC(=O)C(C)(C)C)cccn2c1N(C)C(=O)c1ccccc1F	-1.02% (inactive)
O=C(NC1CC1)c1cccc(Br)c1	-2.46% (inactive)
Clc1ccc(-c2cccc3nccn23)cc1	-0.44% (inactive)
COC(=O)c1c(C)[nH]c(C(=O)/C=C/c2ccc(Cl)cc2)c1C	30.6% (active)
CSc1ccc(S(=O)(=O)NCc2ccc(Cl)cc2)cc1	10.2% (active)
COCCCNc1ccn2nc(-c3ccc(CC(C)C)cc3)cc2n1	1.85% (inactive)
Cc1ccc(NC(=O)Nc2cc(-c3ccccc3)nn2C)cc1Cl	-0.42% (inactive)
CC(C)(C)C(=O)Nc1ccc(C(=O)N/N=C/c2ccccc2OC(=O)c2ccc(Cl)cc2Cl)cc1	-0.61% (inactive)
CN(C)C(=O)c1cccc(-c2cnc3c(NC=O)cc(-c4ccc(C(=O)N5CCOCC5)cc4)cn23)c1	3.87% (inactive)
COc1ccc(-n2nnc3c(=O)n(CC(=O)OCc4ccccc4)cnc32)cc1	1.74% (inactive)
O=C(NC1CCCCCC1)c1cccnc1Sc1ccc(Cl)cc1	10.7% (active)
CC(=O)Nc1cncc(-c2ccccc2CO)n1	-1.61% (inactive)
COc1cc(NC(=O)c2ccccc2)c(OC)cc1NC(=O)Cc1ccccc1	-1.99% (inactive)

SMILES	activation
COc1ccccc1CNC(=O)c1cc(-c2cc(Cl)ccc2C)n[nH]1	-0.81% (inactive)
Cc1oc2cc(Br)c(O)c(Br)c2c1C(=O)c1ccccc1	-0.65% (inactive)
CNc1cc(-c2c(OC)cccc2OC)ncn1	0.41% (inactive)
O=C(NCCc1c[nH]c2ccc(Cl)cc12)c1ccc([N+](=O)[O-])cc1	10.4% (active)
O=C(Nc1cccc2ncccc12)c1ccc(-c2ccc(Cl)cc2Cl)o1	20.2% (active)
COc1ccc(CC(=O)Nc2sc(Cc3ccccc3)c(C)c2C(N)=O)cc1	9.06% (active)
Oc1cccc2cc(-c3ccncc3)cnc12	-1.87% (inactive)
CCC(=O)N1CCCC1(C)C(=O)Nc1ccc2c(c1)CCN2C(C)=O (stereo not given)	-1.65% (inactive)
O=C(NCc1cccnc1)c1ccc2nc([C@@H]3O[C@H](CO)[C@H](O)[C@H](O)[C@H]3O)[nH]c2c1	-1.52% (inactive)
COc1ccc(Cl)cc1C(=O)Nc1ccc(N(C)C(C)=O)cc1	0.11% (inactive)
CN(CC(=O)Nc1ccc(Cl)cc1)C(=O)c1ccc(COc2ccccc2)cc1	23.3% (active)
Cc1ccc2nc(-c3ccncc3)cc(C(=O)Nc3ccncc3)c2c1	10.5% (active)
Cc1cccc(NC(=O)CN2CCN(CC(=O)NCC3(N4CCCCC4)CCCCC3)CC2)c1C	-0.84% (inactive)
Cc1[nH]c2ccccc2c1C(=O)COC(=O)c1c(-c2ccccc2)noc1C	-0.48% (inactive)
COc1cccc(C(O)c2ncc(-c3ccc4ccccc4c3)[nH]2)c1 (stereo not given)	-2.03% (inactive)
COc1ccc(-c2cc(NC=O)c3ncc(-c4cc(OC)c(OC)c(OC)c4)n3c2)c(OC)c1	7.55% (inactive)
CNC(=S)N/N=C/c1ccc(OCc2ccccc2)c(Br)c1	8.56% (active)
Cc1ccc(F)c(S(=O)(=O)NC(=O)C2(C)CCN2C(=O)c2ccco2)c1 (stereo not given)	0.44% (inactive)
COCCNc1nnc(SCC(=O)NNC(=O)c2ccco2)s1	-0.17% (inactive)
Cc1nc(C(F)(F)F)ccc1C(=O)N1CCC1(C)C(=O)NS(=O)(=O)c1ccccc1Cl (stereo not given)	-1.94% (inactive)
CC(=O)Nc1cccc(-c2cc(NC(C)=O)c3ncc(-c4ccccc4)n3c2)c1	6.05% (inactive)
CCNC(=O)C1(C)CCN(C(=O)c2ccccc2)C1 (stereo not given)	1.33% (inactive)
NC(N)=Nc1nc(-c2ccccc2)c2cc(Cl)ccc2n1	9.69% (active)

SMILES	activation
O=C(/C=C/c1c(Cl)cccc1Cl)NCc1ccccc1	19.2% (active)
O=C(NCCN1CCOCC1)c1ccccc1N1C(=O)[C@@H]2Cc3c([nH]c4ccccc34)C(c3cccc(Cl)c3)N2C1=O (stereo not given in full)	-1.7% (inactive)
CC1(C(=O)NS(=O)(=O)c2ccc3ccccc3c2)CCN1C(=O)C1(c2ccc(Cl)cc2)CCC1 (stereo not given)	-0.24% (inactive)
COc1ccccc1C(=O)COC(=O)COc1ccc(C#N)cc1	-0.25% (inactive)
COc1ccc(NC(=O)/C(C#N)=C\c2cc(OC)c(OCc3ccc(C(=O)O)cc3)cc2Br)cc1	-1.04% (inactive)
COc1ccc(C(NC(=O)C2CCN(CCCc3ccccc3)CC2)c2cccs2)cc1 (stereo not given)	0.65% (inactive)
Cc1ccc(NC(=O)Nc2ccccc2)c(Br)c1	21.9% (active)
CN(C)C(=O)c1cccc(-c2cnc3sc(NCc4ccc5c(c4)OCO5)nn23)c1	0.82% (inactive)
COc1ccc(C(C)=O)cc1COc1ccc(Cl)c(C)c1	-1.85% (inactive)
N/C(=N\OC(=O)c1ccc2c(c1)OCO2)c1ccc(Br)cc1	0.57% (inactive)
O=C(NC(=S)Nc1cccc2c(O)cccc12)c1cccc(Br)c1	30.6% (active)
CCOC(=O)C1CCCN(C(=O)c2ccc(N(C)C)cc2)CC1 (stereo not given)	-0.51% (inactive)
CCc1nc2c(OCCOc3ccccc3)cccn2c1N(C)C(=O)c1ccc(OC)cc1	-0.76% (inactive)
CC(C)(C)CC(=O)Nc1nc(C(N)Cc2ccc(C(F)(F)F)cc2)cs1 (stereo not given)	9.49% (active)
COc1cc(C(O)c2nc(-c3cnn(C)c3)cs2)ccc1F (stereo not given)	-1.52% (inactive)
CC(C)(C)c1nnc2sc(SCC(O)=C(C#N)c3nc4ccccc4[nH]3)nn2c1=O	-0.79% (inactive)
CC(=O)NC(c1ccccc1)c1nc(-c2ccccc2C)cs1 (stereo not given)	0.3% (inactive)
COc1ccc(-n2cc(-c3ccccc3)c3c(=S)nc[nH]c32)cc1	2.91% (inactive)
CC(C)OC(=O)c1ccc(NCc2cc(O)ccc2O)cc1Cl	-0.65% (inactive)
c1cc(-c2ccc3[nH]ccc3c2)n2ccnc2c1	-0.92% (inactive)
O=C(NCCNc1ccc([N+](=O)[O-])cc1)c1cccc2c(Br)cccc12	8.32% (active)
